# Screening data (PubChem)
# Most compounds without a hit are left out; they make up all but 12% or so of the library.
# WT yeast gro inh: growth inhibition of WT strain, primary screen, mitochondrial fusion inhibitor project, WT and mutant strains, chemical genetic; mitochondrial fusion phenotypic screen; hit rate 2.1% among 190,000; inhibition, % at 10 µM; in the data active means inhibition above about 58%; tested in S. cerevisiae
# ROMK primary: ROMK potassium channel modulators, primary screen, cell-based, thallium flux, MLSMR library; ATP-sensitive inward rectifier potassium channel 1 (Homo sapiens), P48048; Tet-inducible ROMK, thallium flux fluorescence; actives lie on both sides; B-score at 10 µM; hit rate 2% among 130,000; AID 1918, 2009;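 active means signal ratio slope over the read window, or its plate-corrected B-score, at least 3 SD from the plate mean, either direction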;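 further: B-score of the F/F0 ratio slope over 7 to 12 s after thallium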
# Lmaj promast: Leishmania major promastigote growth inhibition, primary screen; hit rate 9% among 200,000; inhibition, % at 10 µM; Leishmania major promastigotes, resazurin fluorescence viability; AID 1063, 2008; in the data active means inhibition above about 50%;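 further: promastigotes grown with compound for 44 hours at 28 °C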
# INS promoter inh: inhibitors of insulin promoter-driven GFP, primary screen, imaging, TRM-6 cells (human fetal islet line), eGFP reporter, cell count; reporter expression induced with tamoxifen; hit rate 0.9% among 130,000; AID 1273, 2008; inhibition, % at 2 µM;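 active means inhibition above the mean plus 3 SD, with well images judged a real hit on visual review, cut at about 60% in these data, passing the limit was not always enough; inconclusive means inhibition over the cutoff but images rejected on review; inactive means inhibition not above the cutoff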
# Ins promoter up: insulin promoter activators in MIN6 cells, imaging, high-content screening, mouse beta cells | MIN6 insulin promoter-GFP reporter; stronger effect = higher value | z-score at 5 µM | hit rate 0.3% among 190,000 | AID 1625, 2009;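 active means z-score above 3 at 5 µM with at least 500 cells counted in the well; inconclusive means wells under 500 cells, flagged as cytotoxic or low count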
# Cl transport mod: KCC2 cotransporter modulators, thallium flux, primary screen, cell-based, HEK293 KCC2, FluoZin-2 fluorescence, MLSMR; hit rate 2.2% among 190,000; KCC2 cells, thallium flux FluoZin-2 fluorescence; Solute carrier family 12 member 5 (Homo sapiens), Q9H2X9; AID 1456, 2008; B-score of Tl+ flux slope (higher = more flux/activation; lower = inhibition) at 10 µM;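 active means thallium flux slope and its plate-corrected score both differing from the plate sample mean at a set confidence after two filtering rounds, in either direction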;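 further: slope of fluorescence scaled to starting intensity during 10 to 20 s after thallium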
# ROMK retest: ROMK channel modulator hit retest, confirmation, cell-based, thallium flux, duplicate, resupplied hits; AID 1917, 2009; hit rate 54% among 3,000; normalized thallium flux (F/F0 slope) at 10 µM; fluorescence ratio; stronger effect = lower value; shares compounds with ROMK primary;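 active means Flux at 10 µM at least 3 SD below or above vehicle control mean in one or both replicates; inconclusive means no clear call, values can overlap the other calls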
# * = called active by the depositor; ? = inconclusive; · = no result given.
SMILES,WT yeast gro inh,ROMK primary,Lmaj promast,INS promoter inh,Ins promoter up,Cl transport mod,ROMK retest
C=CCn1c(SCC(=O)NC2CCS(=O)(=O)C2)nc2sc(CC)cc2c1=O (stereo not given),-4,0.94,6,50,0.2,0.05,·
COc1ccc(C(C)=O)c2c1OCCO2,-2,0.24,-7,43,0.26,0.57,·
Cc1ccc(S(=O)(=O)/N=C2/NC(=O)/C(=C/c3ccncc3)S2)cc1,4,-1.5,-6,35,0.53,-0.84,·
CC1CCN(C(=O)c2ccc(S(=O)(=O)N(C)C)cc2)C(C)C1 (stereo not given),12,3*,0,27,·,·,0.077
Cc1cccc2cc(CN(CC3CCCO3)C(c3nnnn3Cc3ccco3)C(C)C)c(=O)[nH]c12 (stereo not given),15,-3*,50*,-15,-0.29,0.78,0.071
N#CC1=C(N)Oc2c(ccc3cccnc23)C1c1cccnc1 (stereo not given),6,3.6*,-12,-52,0.59,-0.39,?
CCOC(=O)COc1ccc(Br)cc1/C=C/c1[nH]c(=O)[nH]c(=O)c1[N+](=O)[O-],-18,-2.7*,-7,·,2.2,2.5,0.051*
COc1cc2c(cc1NC(=O)Cc1ccc(C)cc1)oc1ccccc12,4,0.52,-4,17,·,1.7,·
CCC(C)NC(=O)CSc1nc2ccccc2c(=O)n1-c1c(C)n(C)n(-c2ccccc2)c1=O (stereo not given),-8,-0.02,-4,·,0.23,0.49,·
O=C(CN1CCN(Cc2ccccc2)CC1)Nc1ccc([N+](=O)[O-])cc1C(=O)Nc1ccccc1F,19,·,99*,-4,-0.23,-2.3,0.058*
C/C(CC(=O)Nc1ccc(Cl)cc1Cl)=N\NC(=O)c1cnccn1,·,·,·,·,0.13,0.0012,·
CC1CCN(CCCCOc2ccc(Br)cc2)CC1,1,-1.3,99*,15,0.37,-1.6,?
O=C(Nc1ccccc1Br)C1CCC(=O)N1Cc1ccccc1Cl (stereo not given),2,·,-5,·,0.48,0.37,·
O=C(CSc1nnc(-c2ccncc2)n1-c1ccccc1)Nc1ccc(C(=O)O)cc1,-9,0.26,-4,·,·,0.78,·
COC(=O)CCn1c(C)cc(C(=O)COc2ccccc2C(N)=O)c1C,2,-5.4*,-7,0,0.17,-0.46,?
CCc1cc(SC#N)cc(CC)c1NC(=O)CCl,-12,-3.6*,20,0,0.39,0.038,0.047*
Cc1cccc(-c2nc(CS(=O)CC(=O)NCCCSC3CCCCC3)c(C)o2)c1 (stereo not given),29,-4*,-3,·,0.32,-1.1,0.059*
COc1ccc(NS(=O)(=O)c2ccc(NC(C)=O)cc2)c(OC)c1,4,-0.018,-8,-53,·,-0.0057,·
CCOc1ccc2[nH]c(=O)c(CN(Cc3ccco3)Cc3nnnn3Cc3ccccc3)cc2c1,-2,·,22,·,-1.8,·,·
O=C(NC(Cc1ccccc1)c1ccc2c(c1)OCCCO2)c1ccccc1F (stereo not given),10,-1.1,49,-11,-0.03,-1.4,·
COc1ccc(/C=N\NC(=O)c2c(C)nc3ccc(Br)cn23)cc1,-8,2.3*,4,-346,0.7,0.38,0.098*
C=C1N(CCCCCC(=O)O)C(=O)OC12CCCCC2,10,0.33,-8,·,0.06,0.018,·
CCOc1cc(S(=O)(=O)N2CCN(c3ccc(F)cc3)CC2)c(OCC)cc1-n1cnnn1,-43,-0.46,0,27,0.02,-0.029,·
c1ccc(OCCn2cnc3ccccc32)cc1,10,-2.2*,52*,-152,0.15,·,0.067*
CCc1cc2c(NCc3ccco3)ncnc2s1,5,-3.9*,23,29,?,·,0.076
COc1ccc(OC)c(Nc2nc(-c3sc(C)nc3C)cs2)c1,7,·,21,-31,-1.2,-2.3,·
